The supplement of paper PMC10849652
About 7,900 targets were measured; listed, in parts, are those with a hit and a random draw of the rest. About 0.6% of all pairs of compound and target were hits. Values without a mark were called inactive.

compound: CC(C)C[C@@H](C=O)NC(=O)[C@H](CC(C)C)NC(=O)[C@H](CC(C)C)NC(=O)OCc1ccccc1; assay: log2 fold change, soluble protein after heating vs DMSO (PISA); higher = thermal stabilisation; K562 cells, 10 uM, 30 min; active = over 0.2 and 3.5 SD of the protein, either way, in both replicates (recomputed)
Outline: (§1)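 Quantification of soluble protein used TMTpro 16plex LC-MS/MS, with channel sums equalised. Samples were the supernatant after 21,000xg for 90 min of pooled aliquots from K562 cells (2×10^6 cells/mL) treated with 10 μM compound for 30 min, heated for 3 min over 48°C-58°C, and extracted in PBS with 0.5% NP-40 at 4°C. Values, from duplicates, describe thermal stability against control samples on a log2 fold-change scale.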

Sequence of UniProt P12931 (P12931 whole entry, looked up): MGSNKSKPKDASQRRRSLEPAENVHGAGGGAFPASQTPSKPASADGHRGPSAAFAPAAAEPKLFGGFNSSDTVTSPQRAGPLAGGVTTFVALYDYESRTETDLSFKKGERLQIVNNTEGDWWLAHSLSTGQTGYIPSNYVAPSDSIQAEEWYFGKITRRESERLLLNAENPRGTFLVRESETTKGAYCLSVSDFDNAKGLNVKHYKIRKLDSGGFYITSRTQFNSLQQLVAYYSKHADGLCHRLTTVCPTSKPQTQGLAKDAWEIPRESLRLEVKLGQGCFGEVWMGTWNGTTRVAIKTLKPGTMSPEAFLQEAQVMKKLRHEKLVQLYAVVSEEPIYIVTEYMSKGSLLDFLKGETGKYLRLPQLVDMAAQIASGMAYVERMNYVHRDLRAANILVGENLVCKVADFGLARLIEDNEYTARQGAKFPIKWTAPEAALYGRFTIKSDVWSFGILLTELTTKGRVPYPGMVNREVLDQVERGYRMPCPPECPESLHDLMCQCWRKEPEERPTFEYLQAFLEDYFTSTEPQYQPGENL
Sequence of UniProt A6NHR9 (A6NHR9 whole entry, looked up): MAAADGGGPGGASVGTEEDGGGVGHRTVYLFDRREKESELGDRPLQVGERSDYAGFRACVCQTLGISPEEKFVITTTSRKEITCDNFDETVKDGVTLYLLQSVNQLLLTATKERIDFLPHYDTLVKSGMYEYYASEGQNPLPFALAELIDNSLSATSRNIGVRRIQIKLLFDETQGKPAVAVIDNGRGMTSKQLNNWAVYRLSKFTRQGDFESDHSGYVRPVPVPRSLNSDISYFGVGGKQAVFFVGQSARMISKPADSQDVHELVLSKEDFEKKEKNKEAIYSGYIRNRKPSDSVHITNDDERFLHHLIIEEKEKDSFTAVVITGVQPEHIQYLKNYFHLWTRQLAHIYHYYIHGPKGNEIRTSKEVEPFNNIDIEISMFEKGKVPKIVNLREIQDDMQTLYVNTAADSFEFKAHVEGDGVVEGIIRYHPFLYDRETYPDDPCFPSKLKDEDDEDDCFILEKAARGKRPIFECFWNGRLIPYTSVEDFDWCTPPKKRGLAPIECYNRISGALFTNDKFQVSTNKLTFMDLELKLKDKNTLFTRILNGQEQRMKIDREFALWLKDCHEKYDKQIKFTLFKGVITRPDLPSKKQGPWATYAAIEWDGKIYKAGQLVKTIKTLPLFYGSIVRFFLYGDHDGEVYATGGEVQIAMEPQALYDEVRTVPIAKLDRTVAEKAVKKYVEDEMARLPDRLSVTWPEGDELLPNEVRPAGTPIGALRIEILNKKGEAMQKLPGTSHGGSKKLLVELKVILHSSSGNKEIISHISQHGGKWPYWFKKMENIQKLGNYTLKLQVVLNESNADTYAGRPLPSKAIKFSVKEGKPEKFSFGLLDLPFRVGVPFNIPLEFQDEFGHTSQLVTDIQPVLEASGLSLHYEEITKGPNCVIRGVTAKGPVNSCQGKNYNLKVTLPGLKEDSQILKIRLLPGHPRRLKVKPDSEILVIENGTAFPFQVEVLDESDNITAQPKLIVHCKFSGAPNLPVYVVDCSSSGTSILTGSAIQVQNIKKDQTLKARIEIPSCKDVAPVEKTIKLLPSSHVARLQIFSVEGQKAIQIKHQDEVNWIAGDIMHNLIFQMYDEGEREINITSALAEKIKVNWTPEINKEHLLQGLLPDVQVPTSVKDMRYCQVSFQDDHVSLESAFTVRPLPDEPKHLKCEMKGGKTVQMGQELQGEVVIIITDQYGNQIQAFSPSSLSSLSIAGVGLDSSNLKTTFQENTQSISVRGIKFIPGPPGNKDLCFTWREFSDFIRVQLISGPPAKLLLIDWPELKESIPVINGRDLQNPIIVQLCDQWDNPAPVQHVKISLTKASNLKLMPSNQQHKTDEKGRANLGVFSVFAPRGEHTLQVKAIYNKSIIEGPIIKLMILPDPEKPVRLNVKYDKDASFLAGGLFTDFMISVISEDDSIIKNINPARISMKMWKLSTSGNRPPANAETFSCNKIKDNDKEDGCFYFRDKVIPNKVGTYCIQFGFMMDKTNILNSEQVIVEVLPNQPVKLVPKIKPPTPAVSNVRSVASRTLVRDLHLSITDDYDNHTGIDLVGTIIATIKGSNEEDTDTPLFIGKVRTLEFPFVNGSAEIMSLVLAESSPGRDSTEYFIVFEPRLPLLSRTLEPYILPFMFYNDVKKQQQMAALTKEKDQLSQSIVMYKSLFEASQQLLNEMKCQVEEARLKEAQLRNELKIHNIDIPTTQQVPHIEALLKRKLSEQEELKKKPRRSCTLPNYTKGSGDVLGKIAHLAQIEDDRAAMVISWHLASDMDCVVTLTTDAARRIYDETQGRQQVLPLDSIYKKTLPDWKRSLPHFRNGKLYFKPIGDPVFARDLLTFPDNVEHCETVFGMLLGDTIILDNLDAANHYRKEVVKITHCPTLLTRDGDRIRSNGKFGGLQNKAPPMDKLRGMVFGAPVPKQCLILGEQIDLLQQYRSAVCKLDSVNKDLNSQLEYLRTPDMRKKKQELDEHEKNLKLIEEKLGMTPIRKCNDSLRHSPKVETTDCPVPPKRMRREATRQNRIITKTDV
Sequence of UniProt Q9Y5L4 (Q9Y5L4 whole entry, looked up): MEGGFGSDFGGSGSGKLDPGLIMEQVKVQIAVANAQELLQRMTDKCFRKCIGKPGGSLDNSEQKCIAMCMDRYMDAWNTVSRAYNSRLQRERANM
Sequence of UniProt Q13242 (Q13242 whole entry, looked up): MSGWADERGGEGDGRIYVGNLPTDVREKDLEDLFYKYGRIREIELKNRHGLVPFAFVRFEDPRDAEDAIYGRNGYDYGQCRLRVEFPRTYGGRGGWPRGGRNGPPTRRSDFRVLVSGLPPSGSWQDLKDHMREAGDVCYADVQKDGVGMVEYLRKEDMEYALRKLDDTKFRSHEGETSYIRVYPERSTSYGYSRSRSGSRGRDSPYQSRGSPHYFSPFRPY
Sequence of UniProt Q9C0B7 (Q9C0B7 whole entry, looked up): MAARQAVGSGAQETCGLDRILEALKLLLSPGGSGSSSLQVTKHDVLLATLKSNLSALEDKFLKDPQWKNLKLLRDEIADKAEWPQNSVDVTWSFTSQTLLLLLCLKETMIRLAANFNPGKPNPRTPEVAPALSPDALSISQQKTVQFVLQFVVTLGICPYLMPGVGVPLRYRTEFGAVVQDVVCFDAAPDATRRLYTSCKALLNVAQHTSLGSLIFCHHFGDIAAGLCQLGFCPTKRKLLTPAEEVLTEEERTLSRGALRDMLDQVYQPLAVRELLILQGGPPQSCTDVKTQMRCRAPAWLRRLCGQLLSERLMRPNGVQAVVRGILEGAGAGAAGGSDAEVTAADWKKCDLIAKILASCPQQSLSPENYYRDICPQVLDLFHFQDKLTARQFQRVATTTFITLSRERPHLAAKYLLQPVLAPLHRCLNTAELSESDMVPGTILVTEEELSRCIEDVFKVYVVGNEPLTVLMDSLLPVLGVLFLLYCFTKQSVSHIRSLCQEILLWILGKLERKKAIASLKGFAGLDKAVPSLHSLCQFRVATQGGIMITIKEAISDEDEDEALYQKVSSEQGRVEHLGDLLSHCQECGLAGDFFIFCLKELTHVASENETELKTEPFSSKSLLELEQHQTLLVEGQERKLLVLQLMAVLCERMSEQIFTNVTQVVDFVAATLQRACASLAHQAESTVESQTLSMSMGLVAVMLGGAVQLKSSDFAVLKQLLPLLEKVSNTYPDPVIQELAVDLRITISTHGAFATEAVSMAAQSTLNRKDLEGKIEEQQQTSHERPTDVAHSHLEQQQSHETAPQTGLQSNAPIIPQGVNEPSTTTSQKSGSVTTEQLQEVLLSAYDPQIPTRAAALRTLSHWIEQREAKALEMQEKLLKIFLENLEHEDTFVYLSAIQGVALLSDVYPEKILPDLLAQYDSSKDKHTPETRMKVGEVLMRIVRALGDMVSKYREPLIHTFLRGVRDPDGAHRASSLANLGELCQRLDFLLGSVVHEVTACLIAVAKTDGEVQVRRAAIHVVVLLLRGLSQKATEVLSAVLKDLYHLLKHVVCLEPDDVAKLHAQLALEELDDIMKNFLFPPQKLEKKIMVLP
Sequence of UniProt Q9H2K8 (Q9H2K8 whole entry, looked up): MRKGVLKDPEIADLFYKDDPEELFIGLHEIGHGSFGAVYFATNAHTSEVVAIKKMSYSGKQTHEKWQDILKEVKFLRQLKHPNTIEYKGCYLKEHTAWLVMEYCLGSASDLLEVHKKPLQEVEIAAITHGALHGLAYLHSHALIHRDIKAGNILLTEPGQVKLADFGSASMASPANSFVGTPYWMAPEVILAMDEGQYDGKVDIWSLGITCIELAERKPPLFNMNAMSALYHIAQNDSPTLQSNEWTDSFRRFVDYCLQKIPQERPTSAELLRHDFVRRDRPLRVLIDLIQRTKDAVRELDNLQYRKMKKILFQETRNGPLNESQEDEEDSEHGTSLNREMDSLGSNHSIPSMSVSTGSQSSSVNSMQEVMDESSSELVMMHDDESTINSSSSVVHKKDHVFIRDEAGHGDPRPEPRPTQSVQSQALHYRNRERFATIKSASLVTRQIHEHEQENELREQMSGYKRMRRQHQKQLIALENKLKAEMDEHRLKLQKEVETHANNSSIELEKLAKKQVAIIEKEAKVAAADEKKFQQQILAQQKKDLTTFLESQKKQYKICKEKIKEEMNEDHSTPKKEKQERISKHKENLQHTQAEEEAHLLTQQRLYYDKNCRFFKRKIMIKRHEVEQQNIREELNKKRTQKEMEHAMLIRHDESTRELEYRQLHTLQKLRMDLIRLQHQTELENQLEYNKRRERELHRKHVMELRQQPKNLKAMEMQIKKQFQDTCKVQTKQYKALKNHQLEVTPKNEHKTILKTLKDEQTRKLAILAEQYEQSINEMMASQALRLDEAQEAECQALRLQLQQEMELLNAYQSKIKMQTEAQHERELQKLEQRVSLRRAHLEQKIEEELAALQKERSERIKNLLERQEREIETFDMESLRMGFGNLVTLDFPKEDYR
Sequence of UniProt Q9Y5J6 (Q9Y5J6 whole entry, looked up): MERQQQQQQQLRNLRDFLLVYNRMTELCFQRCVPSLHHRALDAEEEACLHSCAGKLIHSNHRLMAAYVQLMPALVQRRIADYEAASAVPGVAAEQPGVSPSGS
Sequence of UniProt Q8N5G0 (Q8N5G0 whole entry, looked up): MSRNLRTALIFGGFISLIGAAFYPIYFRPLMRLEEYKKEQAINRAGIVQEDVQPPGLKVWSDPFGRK

Row | Target | log2 fold change
1 | STK38 (UniProt Q15208) | 0.016
2 | TBC1D24 (UniProt Q9ULP9) | -0.053
3 | SMARCA4 (UniProt P51532) | 0.16
4 | TAOK3 (UniProt Q9H2K8) | 0.033
5 | SP100 isoform 4 (UniProt P23497) | -0.07
6 | TBRG4 (UniProt Q969Z0) | -0.038
7 | TIMM10B (UniProt Q9Y5J6) | -0.126
8 | SMIM20 isoform 2 (UniProt Q8N5G0) | 0.006
9 | SPTBN4 (UniProt Q9H254) | -0.07
10 | TGFBI (UniProt Q15582) | 0.05
11 | STARD3NL (UniProt O95772) | -0.036
12 | TJP1 (UniProt Q07157) | 0.014
13 | TANGO6 (UniProt Q9C0B7) | -0.068
14 | TANK (UniProt Q92844) | 0.127
15 | SRC isoform 2 (UniProt P12931) | 0.05
16 | SUOX (UniProt P51687) | 0.013
17 | SNRNP40 (UniProt Q96DI7) | 0.038

Row | Target | log2 fold change
18 | SNX11 (UniProt Q9Y5W9) | 0.043
19 | TIMM13 (UniProt Q9Y5L4) | -0.085
20 | SRSF9 (UniProt Q13242) | 0.171
21 | SLC35F6 (UniProt Q8N357) | 0.319
22 | SMCHD1 (UniProt A6NHR9) | 0.038
23 | SP3 (UniProt Q02447) | 0.054
24 | TBC1D20 isoform 3 (UniProt Q96BZ9) | -0.017
25 | SYK (UniProt P43405) | 0.048
26 | TIMM29 (UniProt Q9BSF4) | -0.031
27 | SMARCE1 (UniProt Q969G3) | -0.037
28 | SRSF4 (UniProt Q08170) | 0.019
29 | SULT1A1 (UniProt P50225) | -0.056
30 | SLC27A4 (UniProt Q6P1M0) | -0.044
31 | SSB (UniProt P05455) | 0.011
32 | TLK2 isoform 2 (UniProt Q86UE8) | 0.025
33 | TMBIM1 (UniProt Q969X1) | -0.166

compound: CC(C)N(C[C@H]1O[C@@H](n2cnc3c(N)ncnc32)[C@H](O)[C@@H]1O)[C@H]1C[C@@H](CCc2nc3cc(C(C)(C)C)ccc3[nH]2)C1 [pinometostat]; assay: as above
Outline: as §1

Row | Target | log2 fold change
34 | STK38 (UniProt Q15208) | 0.058
35 | TBC1D24 (UniProt Q9ULP9) | 0.04
36 | SMARCA4 (UniProt P51532) | 0.193
37 | TAOK3 (UniProt Q9H2K8) | 0.012
38 | SP100 isoform 4 (UniProt P23497) | -0.035
39 | SLC35B4 (UniProt Q969S0) | -0.056
40 | TBRG4 (UniProt Q969Z0) | -0.014
41 | SPTBN4 (UniProt Q9H254) | -0.007
42 | TGFBI (UniProt Q15582) | -0.092
43 | STARD3NL (UniProt O95772) | 0.013
44 | TJP1 (UniProt Q07157) | 0.037
45 | TANGO6 (UniProt Q9C0B7) | 0
46 | TANK (UniProt Q92844) | -0.047
47 | SRC isoform 2 (UniProt P12931) | 0.087
48 | SUOX (UniProt P51687) | 0.016
49 | SNRNP40 (UniProt Q96DI7) | -0.019
50 | SNX11 (UniProt Q9Y5W9) | -0.067

Row | Target | log2 fold change
51 | TIMM13 (UniProt Q9Y5L4) | -0.092
52 | TATDN2 (UniProt Q93075) | 0.047
53 | SRSF9 (UniProt Q13242) | 0.29
54 | SMCHD1 (UniProt A6NHR9) | 0.092
55 | SP3 (UniProt Q02447) | 0.026
56 | TBC1D20 isoform 3 (UniProt Q96BZ9) | 0
57 | SYK (UniProt P43405) | 0.19
58 | TIMM29 (UniProt Q9BSF4) | 0.444 (active)
59 | SMARCE1 (UniProt Q969G3) | -0.031
60 | SRSF6 (UniProt Q13247) | 0.116
61 | SRSF4 (UniProt Q08170) | 0.126
62 | SULT1A1 (UniProt P50225) | 0.001
63 | SLC27A4 (UniProt Q6P1M0) | 0.039
64 | SSB (UniProt P05455) | -0.005
65 | TLK2 isoform 2 (UniProt Q86UE8) | -0.004
66 | STK11IP (UniProt Q8N1F8) | 0.168

compound: CC1=C(C(CC(=O)N1)C2=CC=C(C=C2)C(F)(F)F)C(=O)NC3=C(C=C4C(=C3)C=NN4)F; assay: as above
Outline: as §1

Row | Target | log2 fold change
67 | STK38 (UniProt Q15208) | 0.038
68 | TBC1D24 (UniProt Q9ULP9) | 0.047
69 | TAOK3 (UniProt Q9H2K8) | 0.003
70 | SP100 isoform 4 (UniProt P23497) | 0.029
71 | SLC35B4 (UniProt Q969S0) | -0.055
72 | TBRG4 (UniProt Q969Z0) | 0.029
73 | TIMM10B (UniProt Q9Y5J6) | 0.017
74 | SMIM20 isoform 2 (UniProt Q8N5G0) | 0.05
75 | SPTBN4 (UniProt Q9H254) | 0.024
76 | TGFBI (UniProt Q15582) | 0.115
77 | STARD3NL (UniProt O95772) | 0.007
78 | TJP1 (UniProt Q07157) | 0.007
79 | TANGO6 (UniProt Q9C0B7) | 0.013
80 | TANK (UniProt Q92844) | 0.033
81 | SRC isoform 2 (UniProt P12931) | 0.067
82 | SUOX (UniProt P51687) | 0.039
83 | SNRNP40 (UniProt Q96DI7) | -0.1
84 | SNX11 (UniProt Q9Y5W9) | 0.134

Row | Target | log2 fold change
85 | TIMM13 (UniProt Q9Y5L4) | 0.018
86 | TATDN2 (UniProt Q93075) | -0.023
87 | SRSF9 (UniProt Q13242) | -0.011
88 | SLC35F6 (UniProt Q8N357) | -0.177
89 | SMCHD1 (UniProt A6NHR9) | -0.08
90 | SP3 (UniProt Q02447) | 0.114
91 | TBC1D20 isoform 3 (UniProt Q96BZ9) | -0.061
92 | TIMM29 (UniProt Q9BSF4) | -0.004
93 | SMARCE1 (UniProt Q969G3) | 0.21
94 | SRSF6 (UniProt Q13247) | 0.003
95 | SRSF4 (UniProt Q08170) | -0.009
96 | SULT1A1 (UniProt P50225) | 0.014
97 | SLC27A4 (UniProt Q6P1M0) | 0.047
98 | SSB (UniProt P05455) | 0.071
99 | TLK2 isoform 2 (UniProt Q86UE8) | -0.015
100 | TMBIM1 (UniProt Q969X1) | -0.107
101 | STK11IP (UniProt Q8N1F8) | 0.1
